The values that follow come from ChEMBL document CHEMBL1961873, “Compounds: GSK PKIS; Assays: Nanosyn kinase panel” (2012).

Each structure is given as a SMILES string.

The target of assay [1] is Sphingosine kinase 1 (Homo sapiens) (UniProt Q9NYA1). The following applies: at 1 µM.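 Also: mean SPHK1 inhibition value reported from the GSK PKIS kinase panel screen.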
Assay [2] concerns the target T1, Sphingosine kinase 2 (Homo sapiens) (UniProt Q9NRA0).
T1 sequence (whole entry): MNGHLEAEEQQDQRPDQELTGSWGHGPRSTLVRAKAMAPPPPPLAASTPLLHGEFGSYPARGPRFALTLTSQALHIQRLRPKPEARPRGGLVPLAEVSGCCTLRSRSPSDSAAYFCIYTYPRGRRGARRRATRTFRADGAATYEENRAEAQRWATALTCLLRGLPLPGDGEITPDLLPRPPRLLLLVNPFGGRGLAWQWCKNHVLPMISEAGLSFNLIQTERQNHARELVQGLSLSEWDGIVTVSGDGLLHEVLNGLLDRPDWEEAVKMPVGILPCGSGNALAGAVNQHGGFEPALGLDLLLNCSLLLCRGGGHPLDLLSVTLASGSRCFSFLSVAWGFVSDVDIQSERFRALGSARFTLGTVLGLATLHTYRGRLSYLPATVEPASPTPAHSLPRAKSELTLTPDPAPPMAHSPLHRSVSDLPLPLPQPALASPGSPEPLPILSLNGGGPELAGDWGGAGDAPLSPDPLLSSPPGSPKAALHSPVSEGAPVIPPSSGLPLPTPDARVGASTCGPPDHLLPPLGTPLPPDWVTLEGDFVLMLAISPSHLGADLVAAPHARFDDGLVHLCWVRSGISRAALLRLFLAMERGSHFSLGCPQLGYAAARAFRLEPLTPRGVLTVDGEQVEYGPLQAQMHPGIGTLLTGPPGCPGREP
Conditions: at 0.1 µM.

Assay [3] addresses T1, Sphingosine kinase 2 (Homo sapiens). The following applies: at 1 µM.
Assay [4] addresses Casein kinase II subunit alpha (Homo sapiens) (UniProt P68400). Conditions: at 0.1 µM.
Assay [5] has the same target. Conditions: at 1 µM.
Assay [6] addresses T2, Inhibitor of nuclear factor kappa-B kinase subunit alpha (Homo sapiens) (UniProt O15111).
T2 sequence (whole entry): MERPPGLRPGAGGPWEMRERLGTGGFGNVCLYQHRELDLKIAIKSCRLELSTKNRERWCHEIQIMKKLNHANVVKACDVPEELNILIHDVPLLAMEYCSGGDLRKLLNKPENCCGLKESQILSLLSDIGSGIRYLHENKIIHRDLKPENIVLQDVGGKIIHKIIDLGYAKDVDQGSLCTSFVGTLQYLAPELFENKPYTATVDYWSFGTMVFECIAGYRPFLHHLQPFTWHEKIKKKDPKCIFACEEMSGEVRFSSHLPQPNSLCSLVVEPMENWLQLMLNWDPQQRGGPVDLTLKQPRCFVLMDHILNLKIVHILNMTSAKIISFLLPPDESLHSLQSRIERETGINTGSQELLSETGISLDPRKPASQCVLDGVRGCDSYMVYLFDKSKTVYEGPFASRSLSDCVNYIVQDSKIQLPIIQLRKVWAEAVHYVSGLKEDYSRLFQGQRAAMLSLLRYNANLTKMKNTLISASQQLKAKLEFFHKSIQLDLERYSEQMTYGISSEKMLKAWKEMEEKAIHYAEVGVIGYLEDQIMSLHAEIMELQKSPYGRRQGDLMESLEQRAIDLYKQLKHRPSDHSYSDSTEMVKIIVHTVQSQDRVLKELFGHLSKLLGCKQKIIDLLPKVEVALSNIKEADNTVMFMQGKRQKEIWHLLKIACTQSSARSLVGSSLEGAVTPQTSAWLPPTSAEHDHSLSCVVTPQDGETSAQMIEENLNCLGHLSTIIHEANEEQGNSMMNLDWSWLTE
The following applies: at 0.1 µM.

In assay [7] the target is T2, Inhibitor of nuclear factor kappa-B kinase subunit alpha (Homo sapiens). The following applies: at 1 µM.
The target of assay [8] is T3, Inhibitor of nuclear factor kappa-B kinase subunit beta (Homo sapiens) (UniProt O14920).
T3 sequence (whole entry): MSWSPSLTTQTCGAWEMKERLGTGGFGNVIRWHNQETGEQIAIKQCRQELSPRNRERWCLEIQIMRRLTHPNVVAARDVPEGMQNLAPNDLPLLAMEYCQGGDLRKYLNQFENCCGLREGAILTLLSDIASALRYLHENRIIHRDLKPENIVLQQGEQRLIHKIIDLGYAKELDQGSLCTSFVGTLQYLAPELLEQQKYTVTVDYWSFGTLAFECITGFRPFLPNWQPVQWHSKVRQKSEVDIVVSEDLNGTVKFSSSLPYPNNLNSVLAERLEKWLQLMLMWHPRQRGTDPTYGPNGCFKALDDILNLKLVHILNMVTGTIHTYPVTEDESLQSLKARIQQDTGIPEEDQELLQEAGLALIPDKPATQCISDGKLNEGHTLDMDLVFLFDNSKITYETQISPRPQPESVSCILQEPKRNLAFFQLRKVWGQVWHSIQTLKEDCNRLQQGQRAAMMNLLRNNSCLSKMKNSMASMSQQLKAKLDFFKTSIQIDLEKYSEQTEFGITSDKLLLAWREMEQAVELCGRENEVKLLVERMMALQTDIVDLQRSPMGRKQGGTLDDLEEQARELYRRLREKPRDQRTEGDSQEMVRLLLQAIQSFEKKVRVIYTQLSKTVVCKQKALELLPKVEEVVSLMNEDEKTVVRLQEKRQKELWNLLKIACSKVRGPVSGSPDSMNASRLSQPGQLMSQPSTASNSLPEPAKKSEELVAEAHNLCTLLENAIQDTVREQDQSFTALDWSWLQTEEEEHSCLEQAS
Conditions: at 0.1 µM.

Assay [9] has as its target T3, Inhibitor of nuclear factor kappa-B kinase subunit beta (Homo sapiens). The following applies: at 1 µM.
Assay [10] concerns the target T4, Inhibitor of nuclear factor kappa-B kinase subunit epsilon (Homo sapiens) (UniProt Q14164).
T4 sequence (whole entry): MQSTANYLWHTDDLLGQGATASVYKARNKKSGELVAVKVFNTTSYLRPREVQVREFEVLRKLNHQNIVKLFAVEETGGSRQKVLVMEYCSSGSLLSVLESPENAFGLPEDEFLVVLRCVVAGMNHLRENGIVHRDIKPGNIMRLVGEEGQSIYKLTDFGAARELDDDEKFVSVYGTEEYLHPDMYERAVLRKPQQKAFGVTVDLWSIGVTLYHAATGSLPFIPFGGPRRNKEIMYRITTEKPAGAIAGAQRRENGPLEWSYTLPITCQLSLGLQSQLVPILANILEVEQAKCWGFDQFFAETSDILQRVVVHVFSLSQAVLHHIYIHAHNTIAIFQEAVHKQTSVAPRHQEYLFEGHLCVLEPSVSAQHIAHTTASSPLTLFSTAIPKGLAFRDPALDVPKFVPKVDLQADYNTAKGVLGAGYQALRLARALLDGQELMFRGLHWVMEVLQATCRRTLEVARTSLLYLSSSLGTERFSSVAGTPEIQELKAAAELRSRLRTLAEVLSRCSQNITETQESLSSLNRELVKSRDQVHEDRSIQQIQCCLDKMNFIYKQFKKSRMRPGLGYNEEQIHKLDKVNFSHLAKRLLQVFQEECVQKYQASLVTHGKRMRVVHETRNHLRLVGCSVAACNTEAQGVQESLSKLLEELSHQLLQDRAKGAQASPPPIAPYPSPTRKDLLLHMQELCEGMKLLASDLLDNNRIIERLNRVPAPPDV
Conditions: at 0.1 µM.

The target in assay [11] is T4, Inhibitor of nuclear factor kappa-B kinase subunit epsilon (Homo sapiens). The following applies: at 1 µM.
The target of assay [12] is T5, Serine/threonine-protein kinase Nek1 (Homo sapiens) (UniProt Q96PY6).
T5 sequence (whole entry): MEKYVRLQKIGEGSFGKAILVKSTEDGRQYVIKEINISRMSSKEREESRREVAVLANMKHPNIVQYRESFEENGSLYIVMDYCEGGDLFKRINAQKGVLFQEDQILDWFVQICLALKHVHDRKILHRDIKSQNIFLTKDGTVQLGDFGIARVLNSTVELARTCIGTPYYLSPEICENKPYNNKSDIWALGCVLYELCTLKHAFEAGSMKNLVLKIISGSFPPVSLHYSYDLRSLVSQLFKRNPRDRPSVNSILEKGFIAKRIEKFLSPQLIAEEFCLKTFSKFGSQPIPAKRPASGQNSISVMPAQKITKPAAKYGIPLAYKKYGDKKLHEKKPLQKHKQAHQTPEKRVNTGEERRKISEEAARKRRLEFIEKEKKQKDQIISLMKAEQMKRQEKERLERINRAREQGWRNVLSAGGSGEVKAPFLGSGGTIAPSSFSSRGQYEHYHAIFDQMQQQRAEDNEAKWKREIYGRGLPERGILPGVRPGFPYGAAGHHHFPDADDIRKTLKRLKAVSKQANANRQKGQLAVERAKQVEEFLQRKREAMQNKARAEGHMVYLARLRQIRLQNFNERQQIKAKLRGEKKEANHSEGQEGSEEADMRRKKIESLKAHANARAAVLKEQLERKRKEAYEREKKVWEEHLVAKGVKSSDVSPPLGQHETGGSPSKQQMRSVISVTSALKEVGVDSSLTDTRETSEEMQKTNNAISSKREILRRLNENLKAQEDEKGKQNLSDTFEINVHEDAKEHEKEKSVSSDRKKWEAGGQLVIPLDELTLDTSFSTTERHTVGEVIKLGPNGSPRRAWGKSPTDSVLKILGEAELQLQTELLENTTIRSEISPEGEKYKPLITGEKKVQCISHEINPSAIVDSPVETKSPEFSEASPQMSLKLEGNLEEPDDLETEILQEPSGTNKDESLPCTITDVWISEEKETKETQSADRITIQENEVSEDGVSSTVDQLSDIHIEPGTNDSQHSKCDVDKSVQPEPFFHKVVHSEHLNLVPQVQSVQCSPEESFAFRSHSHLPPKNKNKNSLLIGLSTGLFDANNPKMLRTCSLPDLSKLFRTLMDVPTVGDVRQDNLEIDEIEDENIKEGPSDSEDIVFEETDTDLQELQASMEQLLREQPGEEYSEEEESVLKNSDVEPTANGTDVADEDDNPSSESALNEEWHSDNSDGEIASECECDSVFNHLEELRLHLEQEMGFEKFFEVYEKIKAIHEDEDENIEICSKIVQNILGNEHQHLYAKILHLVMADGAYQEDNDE
The following applies: at 0.1 µM.

The target in assay [13] is T5, Serine/threonine-protein kinase Nek1 (Homo sapiens). Conditions: at 1 µM.
The target of assay [14] is T6, Serine/threonine-protein kinase Nek2 (Homo sapiens) (UniProt P51955).
T6 sequence (whole entry): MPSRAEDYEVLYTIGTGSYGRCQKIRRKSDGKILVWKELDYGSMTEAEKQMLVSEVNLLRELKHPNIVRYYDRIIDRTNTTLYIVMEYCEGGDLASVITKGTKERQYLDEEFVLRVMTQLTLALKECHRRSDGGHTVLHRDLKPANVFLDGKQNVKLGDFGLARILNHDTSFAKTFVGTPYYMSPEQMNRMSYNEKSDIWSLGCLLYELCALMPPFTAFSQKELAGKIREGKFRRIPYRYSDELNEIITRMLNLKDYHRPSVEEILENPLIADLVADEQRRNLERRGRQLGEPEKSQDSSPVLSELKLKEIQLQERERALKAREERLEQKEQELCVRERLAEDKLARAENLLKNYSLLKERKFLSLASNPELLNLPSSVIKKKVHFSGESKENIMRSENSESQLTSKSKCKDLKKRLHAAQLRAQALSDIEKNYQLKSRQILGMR
Conditions: at 0.1 µM.

The target in assay [15] is T6, Serine/threonine-protein kinase Nek2 (Homo sapiens). Conditions: at 1 µM.
Assay [16] addresses Serine/threonine-protein kinase Nek6 (Homo sapiens) (UniProt Q9HC98). Conditions: at 0.1 µM.
For assay [17] the target is unchanged. Conditions: at 1 µM.
Assay [18] has as its target Serine/threonine-protein kinase Nek7 (Homo sapiens) (UniProt Q8TDX7). The following applies: at 0.1 µM.
The target is the same in assay [19]. The following applies: at 1 µM.
The target in assay [20] is T7, Serine/threonine-protein kinase Nek9 (Homo sapiens) (UniProt Q8TD19).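 Also: reported value is the mean percent inhibition of NEK9.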
T7 sequence (whole entry): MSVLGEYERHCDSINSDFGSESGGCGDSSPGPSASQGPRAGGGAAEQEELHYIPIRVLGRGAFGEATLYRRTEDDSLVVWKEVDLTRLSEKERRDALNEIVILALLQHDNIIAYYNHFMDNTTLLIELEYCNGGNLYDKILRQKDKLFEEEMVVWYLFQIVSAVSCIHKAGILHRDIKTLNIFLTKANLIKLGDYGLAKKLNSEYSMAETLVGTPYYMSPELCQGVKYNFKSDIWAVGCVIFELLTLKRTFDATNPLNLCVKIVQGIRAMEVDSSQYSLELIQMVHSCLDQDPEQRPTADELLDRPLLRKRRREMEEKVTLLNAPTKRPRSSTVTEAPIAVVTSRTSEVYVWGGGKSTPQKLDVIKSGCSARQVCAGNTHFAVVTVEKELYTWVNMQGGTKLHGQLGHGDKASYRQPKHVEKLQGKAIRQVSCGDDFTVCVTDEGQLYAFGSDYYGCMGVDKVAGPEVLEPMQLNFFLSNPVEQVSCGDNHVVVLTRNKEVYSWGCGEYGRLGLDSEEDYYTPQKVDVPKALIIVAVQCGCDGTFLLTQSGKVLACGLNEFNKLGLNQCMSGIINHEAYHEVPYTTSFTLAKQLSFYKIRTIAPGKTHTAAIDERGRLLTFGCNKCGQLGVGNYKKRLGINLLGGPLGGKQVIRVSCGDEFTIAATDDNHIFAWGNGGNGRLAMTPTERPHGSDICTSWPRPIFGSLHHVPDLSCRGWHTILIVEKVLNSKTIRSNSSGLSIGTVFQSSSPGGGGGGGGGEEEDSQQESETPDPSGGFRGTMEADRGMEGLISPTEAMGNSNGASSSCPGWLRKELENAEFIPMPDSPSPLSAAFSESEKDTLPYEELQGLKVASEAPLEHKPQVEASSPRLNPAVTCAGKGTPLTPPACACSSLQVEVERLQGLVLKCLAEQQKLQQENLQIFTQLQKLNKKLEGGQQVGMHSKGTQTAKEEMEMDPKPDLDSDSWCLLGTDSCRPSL
Conditions: at 0.1 µM.

Chain of Casein kinase II subunit alpha (Homo sapiens) (P68400 whole entry, looked up): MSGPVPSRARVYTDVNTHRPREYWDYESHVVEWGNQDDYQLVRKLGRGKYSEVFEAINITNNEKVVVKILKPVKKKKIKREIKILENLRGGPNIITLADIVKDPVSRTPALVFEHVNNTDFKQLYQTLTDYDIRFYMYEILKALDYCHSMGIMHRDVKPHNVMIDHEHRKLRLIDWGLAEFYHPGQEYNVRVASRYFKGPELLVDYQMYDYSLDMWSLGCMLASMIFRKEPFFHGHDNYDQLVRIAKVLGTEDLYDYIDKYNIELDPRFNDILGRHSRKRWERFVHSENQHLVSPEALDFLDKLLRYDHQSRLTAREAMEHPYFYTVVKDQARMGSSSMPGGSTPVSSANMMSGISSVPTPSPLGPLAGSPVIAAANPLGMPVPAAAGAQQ
Chain of Serine/threonine-protein kinase Nek7 (Homo sapiens) (Q8TDX7 whole entry, looked up): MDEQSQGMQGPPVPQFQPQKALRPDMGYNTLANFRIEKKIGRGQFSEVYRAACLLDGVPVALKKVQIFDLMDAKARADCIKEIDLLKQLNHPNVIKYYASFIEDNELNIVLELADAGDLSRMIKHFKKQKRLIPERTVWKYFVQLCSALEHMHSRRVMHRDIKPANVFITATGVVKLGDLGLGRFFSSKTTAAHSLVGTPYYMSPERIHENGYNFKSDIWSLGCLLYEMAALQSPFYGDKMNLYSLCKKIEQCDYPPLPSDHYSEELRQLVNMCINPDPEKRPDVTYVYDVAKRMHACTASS
Chain of Serine/threonine-protein kinase Nek6 (Homo sapiens) (Q9HC98 whole entry): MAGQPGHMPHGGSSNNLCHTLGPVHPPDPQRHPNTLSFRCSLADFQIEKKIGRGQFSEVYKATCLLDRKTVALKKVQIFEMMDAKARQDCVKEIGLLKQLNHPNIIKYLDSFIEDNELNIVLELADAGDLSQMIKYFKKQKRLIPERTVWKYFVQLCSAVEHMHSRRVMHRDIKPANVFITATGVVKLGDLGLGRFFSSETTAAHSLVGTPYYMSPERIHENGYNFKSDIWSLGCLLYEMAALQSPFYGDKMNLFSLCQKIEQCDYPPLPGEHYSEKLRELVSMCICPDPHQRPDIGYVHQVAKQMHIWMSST
Chain of Sphingosine kinase 1 (Homo sapiens) (Q9NYA1 whole entry): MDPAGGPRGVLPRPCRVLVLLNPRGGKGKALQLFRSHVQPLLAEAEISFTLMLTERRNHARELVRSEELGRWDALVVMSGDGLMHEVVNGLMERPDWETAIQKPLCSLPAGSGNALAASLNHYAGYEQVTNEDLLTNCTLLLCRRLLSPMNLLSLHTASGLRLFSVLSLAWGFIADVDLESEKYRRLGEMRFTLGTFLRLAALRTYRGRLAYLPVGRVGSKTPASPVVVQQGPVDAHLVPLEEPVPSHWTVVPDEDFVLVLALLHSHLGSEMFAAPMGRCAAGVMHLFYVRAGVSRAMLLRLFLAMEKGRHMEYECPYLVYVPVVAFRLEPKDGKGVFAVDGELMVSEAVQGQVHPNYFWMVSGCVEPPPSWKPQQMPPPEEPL

The inhibition is the relative decrease from the control value, in per cent. Consider `Clc1ccc(-c2nn3ncccc3c2-c2ccnc(Nc3ccccc3)n2)cc1`, for which the inhibition was -1.12% in [1]; -0.19% in assay [2]; 0.98% in assay [3]; 1.72% in assay [4]; 1.08% in assay [5]; -0.83% in assay [6]. The inhibition was 0.14% in assay [7]; -3.05% in assay [8]; -3.62% in [9]; 1.23% in [10]; -3.51% in assay [11]; 1.79% in [12]. Besides, the inhibition in assay [13] is 1.38%; in assay [14] it was 2.53%; in [15], 1.79%; in [16], 2.55%; in assay [17] it was 2.29%; in assay [18], 2.07%. Also, the inhibition in [19] was 1.34%; in assay [20], 5.9%.
